BoNT A protease: blocks Botulinum neurotoxin A light chain protease | multiplex microsphere protease substrate cleavage, flow cytometry | hit rate 0.17% among 360,000 | inhibition, % at 10 µM; further: plate controls were buffer without enzyme for full effect and enzyme alone for no effect
Anthrax LF prot: anthrax lethal factor protease inhibition; P15917; multiplex microsphere protease cleavage assay, LF; inhibition, % at 10 µM; hit rate 0.12% among 360,000; AID 588501; further: plate controls were buffer without enzyme for full effect and enzyme alone for no effect
Target sequence (P15917 whole entry, looked up): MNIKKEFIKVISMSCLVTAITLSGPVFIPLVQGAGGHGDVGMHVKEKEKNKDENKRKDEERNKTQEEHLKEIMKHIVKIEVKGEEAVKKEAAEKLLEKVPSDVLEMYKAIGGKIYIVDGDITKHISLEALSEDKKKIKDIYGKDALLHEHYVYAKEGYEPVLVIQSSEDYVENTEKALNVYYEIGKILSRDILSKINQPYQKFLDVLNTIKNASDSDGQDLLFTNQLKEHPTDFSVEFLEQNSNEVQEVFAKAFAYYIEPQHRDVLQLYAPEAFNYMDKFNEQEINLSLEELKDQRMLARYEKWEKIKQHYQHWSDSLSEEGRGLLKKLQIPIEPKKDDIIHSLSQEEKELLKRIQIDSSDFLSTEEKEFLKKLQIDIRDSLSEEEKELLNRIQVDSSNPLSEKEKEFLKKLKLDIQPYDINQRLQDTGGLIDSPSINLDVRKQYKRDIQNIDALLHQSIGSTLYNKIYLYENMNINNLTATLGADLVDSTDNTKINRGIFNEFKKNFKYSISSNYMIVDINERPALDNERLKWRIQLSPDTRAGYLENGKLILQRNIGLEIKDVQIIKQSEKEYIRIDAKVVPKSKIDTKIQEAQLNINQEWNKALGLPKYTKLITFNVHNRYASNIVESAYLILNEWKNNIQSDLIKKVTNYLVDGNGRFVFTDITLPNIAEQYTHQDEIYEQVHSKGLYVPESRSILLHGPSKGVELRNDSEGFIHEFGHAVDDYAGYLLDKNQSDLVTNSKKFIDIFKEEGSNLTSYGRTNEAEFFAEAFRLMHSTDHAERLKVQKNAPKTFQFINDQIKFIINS
BoNT-F LC inh: inhibitors of Botulinum neurotoxin F light chain protease | Multiplex microsphere protease cleavage assay, flow cytometry | inhibition, % at 10 µM | hit rate 0.22% among 360,000; in the data active means inhibition above about 35%, passing the limit was not always enough; inconclusive means no clear call, values can overlap the other calls; further: plate controls were buffer without enzyme for full effect and enzyme alone for no effect
PriA SSB inh: K. pneumoniae PriA-SSBct interaction inhibition | hit rate 0.6% among 430,000 | AlphaScreen SSBct-PriA binding, biotinylated peptide | AID 1272365 | inhibition, % at 33 µM; in the data active means inhibition mostly above about 37%, no sharp cut-off; inactive means mostly below about 20%;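 further: plate controls were negative control peptide for no effect and reference peptide for full effect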
Bead autofluor: counter-screen for toxin protease inhibitors: compound fluorescence; hit rate 3.1% among 360,000; fluorescence intensity (concentration not given with the values); AID 624483; compound autofluorescence counterscreen, microsphere flow cytometry; active compounds read high; in the data active means fluorescence intensity above about 16000; inconclusive means no clear call, values can overlap the other calls
Starred values were filed as active, the others as inactive; ? = inconclusive; . = no result shown. A selection: hits, their analogues and other compounds. The true share with any hit is near 3.1%. Unless noted, no stated cut-off is given here; in the data, active means inhibition above about 30%; inconclusive means no clear call, values can overlap the other calls; inactive means below that.

SMILES	BoNT A protease	Anthrax LF prot	BoNT-F LC inh	PriA SSB inh	Bead autofluor
Cn1cc(CCC(=O)N2CCC3(CC2)OCCO3)c2ccccc21	0.8	0.8	-2.0	-6.0	23713*
CC(C)(C)S(=O)(=O)[C@H]1CCN(C(=O)CCNS(=O)(=O)c2cccc(F)c2)C1	.	.	.	-2.0	.
COc1ccc(C(=O)NCCc2ccc(C)cc2)cc1OC1CCN(C(C)=O)CC1	0.1	8.1	-0.2	-17.6	5955
CCOC(=O)N1CCN(C(=O)c2ccc(NC(C)=O)cc2)CC1	1.2	3.0	7.4	11.4	12835
CCc1nnc2sc(-c3cc(-c4ccccc4)nc4ccccc34)nn12	0.0	-0.8	1.3	-9.3	19922*
Nc1ccccc1Nc1cccc(C(F)(F)F)c1	-0.6	0.2	-7.6	42.9*	2513
O=C1Nc2ccccc2/C1=C\c1cccn1-c1ccc(OC(F)(F)F)cc1	-1.8	-5.2	-5.8	9.2	24253*
COc1ccc2nc(NCc3ccccc3)[nH]c2c1	5.0	-5.6	2.7	11.3	14780
COc1cccc([C@H](CNC(=O)c2ccc(F)cc2Cl)OC)c1	.	.	.	-16.0	.
O=C(CCl)N1c2ccccc2Oc2ccc3ccccc3c21	30.8*	34.8*	11.4	16.1	3811
O=[N+]([O-])c1ccc(/C=N/Nc2nc(N3CCCCC3)nc(N3CCCCC3)n2)o1	4.3	11.2	1.6	.	21202*
CCOC(=O)Nc1nc(CC(=O)Nc2ccc3c(c2)OCO3)cs1	.	.	.	2.0	.
COc1ccccc1NC(=O)NCc1sc(-c2ccco2)nc1C	.	.	.	-3.0	.
CCc1nnc(NC(=O)c2ccc(S(=O)(=O)N3CCCC(C)C3)cc2)o1 (stereo not given)	-0.1	-4.6	2.1	-5.1	?
O=C(Nc1cccc(-c2nc3ncccc3o2)c1)c1sc2cc(Cl)ccc2c1Cl	?	0.4	1.6	-15.0	22567*
O=C(CSc1ccc(-c2ccccn2)nn1)Nc1ccccc1Cl	.	.	.	64.7*	.
Cc1ccc(C(=O)CSc2nc3ccccc3c(=O)[nH]2)cc1C	-0.5	-0.2	11.6	-6.3	4835
COc1cc2[nH]cc(C(=O)NCc3cccs3)c(=O)c2cc1OC	-5.8	0.5	-6.0	-4.9	17586*
Cc1cccc(OC(C)c2ccnc3nc(/N=C/N(C)C)nn23)c1 (stereo not given)	-2.7	0.1	-3.9	.	21315*
CCN1CCN(C(=S)c2ccc(OCC(=O)NCc3ccccc3)cc2)CC1	-0.4	-4.1	-4.7	4.3	4657
O=C(Nc1ccc(C(=O)Nc2nc(-c3ccccn3)cs2)cc1)NC1CC1	.	.	.	92.9*	.
COCCNC(=O)c1ccc(-n2c(SCc3cc(F)ccc3F)nc3ccccc3c2=O)cc1	0.1	-4.4	-6.0	2.9	2115
COn1c(-c2ccc(Cl)cc2)nc2ccc(Cl)cc21	0.4	-1.6	-0.7	-25.0	23040*
COc1ccc(-c2noc(CSc3nc4ccccc4c(=O)n3C(C)C)n2)c(OC)c1	.	.	.	5.0	.
O=C(COc1ccccc1)NCc1cc(-c2ccccc2)on1	.	.	.	-3.0	.
SMILES	BoNT A protease	Anthrax LF prot	BoNT-F LC inh	PriA SSB inh	Bead autofluor
Cc1ccc(NC(=O)N/C=C/c2ccco2)cc1	1.0	-0.6	3.8	3.5	22171*
Cn1cc(-c2cccc(Cl)c2)cc(C#N)c1=O	-1.9	-3.4	-1.3	-6.9	4940
CSc1nsc(SCC(=O)Nc2cccc(C(C)=O)c2)n1	2.4	0.2	2.5	-16.9	21617*
Cc1cccc(NC(=O)CCc2c(C)nn(-c3nc(C)cc(=O)[nH]3)c2C)n1	.	.	.	-19.0	.
OCCNC(=S)Nc1ccc2c(c1)OCCO2	-1.6	30.0*	?	-20.5	4551
CCOC(=O)c1[nH]cnc1C(=O)O	0.4	0.0	10.9	-2.4	2674
CCCCOC(=O)n1c(SCC(=O)N(CC)CC)nc2ccccc21	-5.2	-12.3	-6.7	-17.2	24831*
O=C1N(Cc2ccc(F)cc2Cl)c2ccccc2C12OCCCO2	1.9	-0.1	-1.4	-14.7	19128*
COC(=O)c1cn(C(=O)c2ccc(OC)cc2)c2ccccc12	0.7	-8.1	36.3*	-15.3	4142
CCN(CC)C(=O)CSc1nc2ccccc2c(=O)n1CC	-0.2	-0.2	2.4	-5.4	2757
CCOc1cc(NC(=O)c2ccco2)c(OCC)cc1NC(=O)CCC(=O)NCc1cccnc1	1.5	-2.6	0.5	0.2	19666*
CCn1ncc(/C=C/C(=O)Nc2c(C)nn(CC)c2C)c1C	1.1	0.3	2.0	-7.0	20272*
Cc1ccc(C)c(NC(=O)CSc2nnc([C@@H](N)Cc3c[nH]c4ccccc34)o2)c1	-4.3	-3.2	-12.3	-6.5	24677*
O=C(N/N=C/c1ccco1)c1ccncc1	-1.8	0.4	-1.3	.	24013*
O=C(Nc1cccc2ncccc12)c1ccc(Cl)cc1	-3.3	-3.9	-16.4	47.9*	4059
O=C(c1cccc(Nc2nc(-c3ccccc3)c3cc(Br)ccc3n2)c1)N1CCCCC1	.	.	.	2.0	.
O=C(c1ccccc1C(F)(F)F)N1CCN(Cc2nc(C3CC3)cs2)CC1	.	.	.	-14.0	.
CCOc1ccc(OCCNC2CCCC2)cc1	?	-3.0	-6.3	0.8	22478*
O=C(CSc1nnc(-c2cccc(Cl)c2)o1)Nc1ccc2c(c1)OCCO2	?	-5.2	-1.0	-9.8	22299*
Cc1nnc2n(c1=O)C(CS(=O)(=O)c1ccccc1)CS2 (stereo not given)	?	-6.4	-0.1	1.2	21322*
COc1ccccc1Nc1c2c(nc3ccc(N)cc13)CCCC2	0.6	-12.4	-31.5	53.2*	3312
CCn1c(=NC(=O)c2sc3ccccc3c2Cl)sc2c(C)ccc(OC)c21	.	.	.	-5.0	.
COc1ccc(C(=O)Nn2cnnc2)cc1	-0.7	-1.6	-10.4	-5.7	4248
Cc1nc2ccccc2c(=O)n1-c1cccc(NC(=O)Cc2ccc(Cl)cc2)c1	.	.	.	3.0	.
O=C(Nc1ccc(Cl)cc1)c1csc(-c2ccccc2)n1	-0.9	-3.6	-3.4	-29.6	16593*
SMILES	BoNT A protease	Anthrax LF prot	BoNT-F LC inh	PriA SSB inh	Bead autofluor
C=CCn1c(SCC(=O)N2CCN(c3ccccc3)CC2)nnc1-c1ccco1	-0.3	-3.4	3.0	-6.9	9493
COc1nc(-c2ccc(C)cc2)ccc1-c1noc(-c2ccco2)n1	1.0	5.3	-3.1	1.8	4596
Cc1ccc2cc(CN(CCCN3CCOCC3)C(=O)NC3CCCCC3)c(=O)[nH]c2c1C	-0.1	-8.3	-2.5	2.3	6409
Cc1cc(=O)oc2cc(OCC(=O)NCc3cccnc3)ccc12	-1.7	-3.2	-6.1	-4.6	23262*
COc1cccc(OC)c1OCCCCn1cnc2ccccc2c1=O	0.1	1.0	-5.2	-9.9	4210
CCSc1nnc(NC(=O)c2cccs2)s1	1.0	2.3	0.1	7.7	22159*
O=[N+]([O-])c1ccc(O)c(/C=N/NC2=NS(=O)(=O)c3ccccc32)c1	6.1	0.8	41.1*	.	2644
COc1cccc(NC(=O)C(C)C)c1	-0.3	-0.6	4.3	-11.0	3571
O=C(CN1CCCCC1)N1c2ccccc2CCc2ccccc21	-1.1	2.9	3.7	-9.9	3047
O=c1[nH]c(=S)[nH]c(O)c1C=Nc1cc(Cl)cc(Cl)c1	.	.	.	-4.0	.
c1cnc2c(SCc3ccncc3)cccc2c1	.	.	.	32.8	.
CCCN1C(=O)C(C)(C)COc2ccc(NS(=O)(=O)c3cccc(C)c3)cc21	.	.	.	-6.0	.
CS(=O)(=O)N(CC(=O)O)c1ccc(Oc2ccccc2)cc1	0.0	-4.5	0.3	4.9	20680*
COc1ccc(Nc2nnc(-c3ccc(N4CCOCC4)c([N+](=O)[O-])c3)c3ccccc23)cc1	-8.6	-3.9	-9.7	13.3	22975*
Cc1c(C(=O)Nc2ccc(C(=O)Nc3ccccc3)cc2)cccc1[N+](=O)[O-]	-1.7	4.9	-5.7	-4.3	3103
O=C(O)C1C2C=CC(C2)C1C(=O)Nc1cccc(C(F)(F)F)c1 (stereo not given)	2.8	2.4	50.4*	3.1	3235
Cc1c(C)c2cc(Cl)c(O)c(CN3CCN(C)CC3)c2oc1=O	1.1	0.8	-9.1	-5.9	3895

Source: PubChem
